Screens: PubChem, National Center for Advancing Translational Sciences (NCATS)
Shown is part of a subset that was picked to be rich in hits.
Pf Dd2 inh: qHTS Primary assay for Inhibitors of Plasmodium falciparum Dd2 growth in vitro; Potency, µM (doses to about 28.9 µM), for inactives: at the highest dose activity, negative = inhibition, actives largely listed as inhibitors; 120,000 tested, 4.3% active; P. falciparum Dd2 growth, SYBR Green, 72 h; AID 1347417, 2020; active means well fitted inhibition curve with a large enough effect;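 further: plate controls were DMSO vehicle for no effect and reference drug for full effect; nearly all actives have a fitted effect of over 65% in size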
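Infected erythrocytes (Dd2, 0.3% parasitemia, 2.5% hematocrit final) are added to compound in RPMI-1640/Albumax II medium, grown 72 h at 37C in low oxygen, then lysed with saponin/Triton-X containing SYBR Green and read by fluorescence.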
An asterisk follows results filed as active; i = inactive; [ ] = dose if it differs, or a comment. Potency means the concentration at half of the fitted maximal effect.

SMILES	Pf Dd2 inh
CC1=C(C(=O)Nc2ccc(Cl)cc2)C(c2ccccc2F)n2nc(SCc3cccc(Cl)c3)nc2N1 (stereo not drawn)	36%
CC(=O)N1CCN(c2nc3c(s2)CC(C(=O)Nc2cccc(C(C)(C)C)c2)CC3)CC1 (stereo not drawn)	-13%
CC(=O)N(C1CC1)C1CCOC2(CCN(C(=O)NCc3ccccc3)CC2)C1 (stereo not drawn)	-8%
CCc1nncn1C1CCN(S(=O)(=O)c2cc(F)ccc2C)CC1	2%
O=C1CCN(S(=O)(=O)c2ccccc2)CCCCCCN1	22%
CCCOC(=O)c1c(NC(=O)C(C)Sc2nc(-c3ccccc3)cc(C(F)(F)F)n2)sc(C(=O)N(C)C)c1C (stereo not drawn)	1.1µM*
CCOCC(=O)N1CCC(N2CC(OCC3CC3)C23CCCCC3)CC1 (stereo not drawn)	5µM*
CCc1cccc(CC)c1NC(=O)c1ccc2c(c1)CCN2S(=O)(=O)c1ccccc1	7%
CCOC(=O)c1ccccc1NC(=O)NC(C)c1c(-n2cccc2)sc(C)c1C (stereo not drawn)	11µM*
CCN1CC(C(=O)NCc2noc(Cc3ccccc3)n2)CCC1=O (stereo not drawn)	-16%
Brc1ccc2nc(-c3ccccc3)c(Nc3ccc4c(c3)OCO4)n2c1	-13%
O=C(CSc1nc2c([nH]c3ccccc32)c(=O)n1-c1ccccc1)N1CCCCCC1	-23%
CCN(C)C(=O)Cn1ncc(N2CCOC(CCN)C2)cc1=O (stereo not drawn)	0%
O=C(c1ccccc1)N1CCc2nc(-c3ccc(Cl)cc3)nc(-c3ccccc3)c2C1	i
O=C(N[C@H]1[C@H](O)[C@H](O)C[C@@H]1c1cncnc1)c1ccc(C(F)(F)F)cc1	2%[44.1 µM]
O=C(NCc1ccccc1)NC[C@H]1Cn2c(-c3ccc(Cl)cc3)cnc2CO1	2.8µM*
OCc1ccc(CN[C@H]2[C@H](O)[C@@H](N3CCC(Cc4ccccc4)CC3)[C@@H]3OC[C@H]2O3)o1	i
COc1ccc(-c2cc(N3CCCC(NC(=O)c4cccc5[nH]ccc45)C3)n[nH]2)cc1 (stereo not drawn)	-14%
COc1ccc(-c2cc(C(=O)NCc3ccc(C)cc3)c3cc(C(C)C)ccc3n2)cc1	27%
O=C(Nc1ccc(O)c(-c2nc3ccccc3o2)c1)c1cccs1	36%
CCc1ccc(CNC(=O)Cn2c(-c3cccs3)cc3cc(F)ccc32)cc1	19%
CC1(C(=O)NCc2cccnc2)COCc2cnc(Nc3ccccc3)nc21 (stereo not drawn)	4%[44.1 µM]
Clc1ccc2nc(N3CCC(NCCc4cccnc4)CC3)sc2c1	11µM*
C[C@@H](NS(=O)(=O)c1ccccc1)c1onc(-c2ccc(F)cc2)c1C(=O)O	42%[44.1 µM]
O=C(N[C@H]1[C@@H]2CCO[C@@H]2[C@@H]1C1CCCC1)c1ccccc1OC(F)F	-14%
SMILES	Pf Dd2 inh
COCc1noc([C@@H]2CN(Cc3cccc(Cl)c3F)C[C@H]2C(N)=O)n1	23%
Fc1cccc(-c2cc3c(cn2)CN(Cc2ccncc2)CCN3)c1	i
COc1ccc(Cl)cc1NC(=O)Cn1c(=O)n(CCCC(=O)NCCc2ccc(OC)c(OC)c2)c(=O)c2ccccc21	11µM*
O=C(Nc1ccc([C@H]2OCC(=O)N(Cc3ccc(F)cc3)[C@@H]2CO)cc1)C1CCC1	i
COc1cccc(N2C(=O)NC(=NC3CCCCC3)C23CCN([S+](=O)([O-])c2cccc(C(F)(F)F)c2)CC3)c1	-27%
COc1cccc(-c2noc(CC3CCN(C(=O)c4ccc(C)cc4)CC3)n2)c1	i
CC(=O)NC1CC2(CCN(C(=O)CCC(=O)OC(C)(C)C)CC2)Oc2ccccc21 (stereo not drawn)	5%
COc1cccc(CN2CCC3(CC2)COc2ccccc2C(=O)N3)c1	i
COCc1nc(C2CC(Nc3ccnc4cc(Cl)ccc34)C2)cc(=O)[nH]1 (stereo not drawn)	2.5µM*
CCc1nc(C)c(C(=O)N2C[C@H]3CC[C@@H]2CN(C(=O)c2ccccc2)C3)s1	-3%
COCCN1C(=O)[C@H]2CN(Cc3ccc(C)cc3)C[C@H]2C1=O	90%
CC(=O)Nc1ccc(NC(=O)Cn2ccn3nc(-c4ccc(F)cc4)c(CO)c3c2=O)cc1	11%
O=C(Nc1ccccc1)N1CCN(c2ccc(Cl)nn2)C(=O)C1	-6%
NC(=O)C1(N2CCCCC2)CCN(C(C(=O)O)c2ccc(N)c(F)c2)CC1 (stereo not drawn)	-10%
O=C1NC(=NC2CCCC2)C2(CCN(Cc3ccccc3)C2)N1c1cccnc1 (stereo not drawn)	-3%
CN1CCC(Cc2ccc(C(=O)O)cc2)CC1	13%
Cc1ccccc1Nc1sc(C(=O)c2ccc3c(c2)OCO3)c(N)c1S(=O)(=O)c1ccccc1	-17%
Cn1c(=O)c2c(-c3cccc(Br)c3)n(CCO)cc2n(C)c1=O	i
CN1CCN(C(=O)[C@@H]2CCC[C@@H](NC(=O)NC3CCCC3)CN(C)C(=O)C2)CC1	27%[44.1 µM]
O=C(CSc1cn(CC(=O)N2CCCCC2)c2ccccc12)Nc1ccccc1	18%
COc1ccc(-n2nc(C)c([C@@H]3C=C[C@@H](NCc4ccccc4)C3)c2C)cc1	2.8µM*
CC1(c2ccccc2)N(Cc2ccccc2C#N)C(=O)OC12CCN(C(=O)Cc1cccc(F)c1)CC2 (stereo not drawn)	11µM*
Cc1cccc(CCNC(=O)C2CCCN(S(=O)(=O)c3ccc4c(c3)oc(=O)n4C)C2)c1 (stereo not drawn)	-21%
COc1ccc(-c2ccccc2NC(=O)C2CCCN2C(=O)CC(C)(C)C)cc1 (stereo not drawn)	-3%
COc1ccc(CCC(=O)N2CCC[C@H]2c2nc(-c3ccccc3Cl)no2)cc1	17%
SMILES	Pf Dd2 inh
Cn1cc(CN2CCN(C(c3ccccc3)c3ccccc3)CC2)cc1C#N	3.2µM*
COc1cccc(CC(=O)N2CC(CO)C3(CCNCC3)C2)c1 (stereo not drawn)	39%
Cc1ccc(CNC(=O)CN2C(=O)C3(SCC(=O)N3c3ccc(F)cc3)c3ccccc32)cc1 (stereo not drawn)	-18%
Cn1ncc2c(C(=O)NC3CC3)cc(-c3ccc(F)cc3)nc21	34%
CCOCCCNC(=O)C1CCCN(c2ncnc3onc(C)c23)C1 (stereo not drawn)	1%
O=C(CCn1cnnn1)N1CCC2(CC1)Nc1ccccc1NC2=O	5%
CCc1ccc(NC(=O)N2CCC(N3CC4CC(C3)[C@H]3CCCC(=O)N3C4)CC2)cc1 (stereo partly drawn)	-6%
COc1cccc(CN2CC[C@H](c3nc4ccccc4[nH]3)C2)c1	-21%[44.1 µM]
Cc1ccccc1OC1(C(=O)O)CCN(c2ncccc2C(N)=O)CC1	-3%
CN1CCC(NC[C@H]2COCc3nc4cc(S(C)(=O)=O)ccc4n32)CC1	18%[44.1 µM]
Cc1cc(F)ccc1NC(=O)c1csc2c1CCC(C)C2 (stereo not drawn)	4.5µM*
Cc1noc(C)c1C(=O)N1CCN(C2CCNCC2)C(=O)C1	28%
CC1CCCCN1CCCNC(=O)c1ccc2c(c1)sc1nc(-c3ccc(F)cc3)cn12 (stereo not drawn)	1.4µM*
COc1ccc(C(=O)NC[C@@H]2C=C(C)[C@H](CC(=O)N3CCOCC3)C[C@H]2C(C)C)cc1	-30%[44.1 µM]
COc1cccc(CNC(=O)CN2C(=O)NC3(CCOCC3)C2=O)c1OC	16%
COC(=O)[C@H]1CN(C(=O)c2cccnc2)CCN1C(=O)N1CCOCC1	16%[44.1 µM]
COCCN1C(=O)c2ccccc2C(C(=O)Nc2ccc(C(N)=O)cc2)C12CCCCC2 (stereo not drawn)	-5%
Cc1cccc(N2C(=O)CSC23C(=O)N(Cc2cccc(C(F)(F)F)c2)c2ccccc23)c1 (stereo not drawn)	10µM*
Cc1ccc(CN(C)C(=O)CC(c2ccccc2)c2ccc3c(c2)OCO3)o1 (stereo not drawn)	i
CS(=O)(=O)N(C1CCOCC1)C1CN(C(=O)c2n[nH]c3ccccc23)C1	8%
O=C(NCC1CCN(Cc2ccc(F)cc2)CC1)c1cc2ccc3cccnc3c2[nH]1	7.1µM*
